The text below walks through data of PubChem BioAssay AID624263 (National Center for Advancing Translational Sciences (NCATS), 2012).

About 820 (0.2%) of roughly 410,000 compounds were called active. Inconclusive results (about 2%) are left out. Calls come from the whole dose curve; as a rule, active = well fitted activation curve with a large enough effect; inconclusive = small, poorly fitted or top-dose-only effect; inactive = flat fitted curve, though single readings scatter; cell line not stated here. What follows is part of a selection rich in actives, with near analogues and random picks from the rest. Where a call stands in place of a potency, no number is given.
Potency is the fitted concentration of half-maximal effect.

A short description of the experiment: A Quantitative High throughput Screen to Identify Chemical Modulators of PINK1 Expression. Note: nearly all actives have a fitted effect of over 65% in size. The note with it: PINK1 immunofluorescence, high-content cytometry, 24 h; series mostly up to 76.6 µM. The source says: The overall goal of this project is to develop new tools for understanding and treating the mitochondrial basis for neurodegenerative disease such as Parkinson's disease (PD). The PINK1 campaign was developed from recent data pointing towards mitochondrial dysfunction as a major contributor to dopaminergic neuron loss. The discovery of PINK1/Parkin mediated mitophagy has highlighted the potential for mitochondrial quality control as a novel target for therapeutic intervention. […] A second aim of this project is the development of chemical probes to study the mechanics of mitochondrial quality control. As the PINK1/Parkin mitophagy pathway is a relative recent discovery, no specific chemical probes are available that modulate the process. Presently, only crude tools that cause nonspecific mitochondrial damage are available. To advance the understanding of mitophagy, specific, well characterized chemicals that target various steps of mitophagy regulation need to be developed. New chemical probes may have the ability to dynamically manipulate mitophagy in model organisms such as rodents and zebrafish, advancing our understanding of the process in development and disease. This HTS campaign seeks to discover an activator of PINK1 expression by modulation at the level of post-translational processing.
The PINK1 assay determines the amount and localization of PINK1 protein in a cell using a combination of immunofluorescence and cell staining. The goal of the assay is to determine small molecules that can increase the expression of Pink1 on or inside the cell's mitochondria (ideally without mitochondrial depolarization) using a stable cell line. Since PINK1 protein is rapidly degraded in un-perturbed cells, compounds that induce the enhancement of PINK1 protein expression are identified by determining PINK1 immunofluorescence in conjunction with a mitochondrial, cell, and nuclear marker post fixation. To facilitate rapid high content screening, the primary assay is run in a decision-based HTS mode where compound titration data collected by laser-scanning microplate cytometers is processed and only promising compound series are passed off for high content drill down.
1 Add cells to black, clear-bottom, low-base 1536-well plates 6 uL (250 cells/well)
2 Incubate in TC incubator (12 hours)
3 Pin compounds or DMSO controls 23 nL (5 concentrations per compound set)
4 Dispense CCCP to control columns
5 Incubate in TC incubator 24 hours
6 Aspirate media and fix cells (5 uL of fixative containing nuclear dye)
7 Incubate 15 minutes at RT
8 Wash in PBSTween (12 uL/well)
9 Wash in PBSTriton (12 uL/well)
10 Aspirate wash and add Blocking buffer (4 uL/well)
12 Aspirate block and add primary antibodies 3.5 (uL/well)
13 Incubate 12 hours at 10 degrees C
14 Wash in PBSTween-20 two times (12 uL/well)
15 Aspirate wash and add secondary antibodies (12 uL/well)
17 Wash in PBSTween (12 uL/well)
18 Wash in PBSTween with cell stain (12 uL/well)
19 Read plates on Acumen EX3 and determine Wells2Cells coordinates
Turning to `COc1cccc(N2C(=O)NC(=O)/C(=C\c3cn(C)c4ccccc34)C2=O)c1`, the Potency was 39.8 µM (active).

Regarding `COc1cccc(-c2ccc(O)c(CNC3CN4CCC3CC4)c2)n1` (centres undefined), the Potency entry was “inactive”. As for `CCOc1ccc(-c2cc(C)[n+](CCN(CC)CC)c(-c3ccc(OCC)cc3)c2)cc1`, the Potency was 15.8 µM (active). As for `Cn1cc(/C=C/c2nc3ccccc3c(=O)n2-c2ccccc2)c2ccccc21`, the Potency result was “inactive”. On to `c1ccc(N2CC[C@@]3(CCCNC3)C2)nc1`, for which the Potency entry was “inactive”.

Turning to `CCc1nc2ccccc2c(=O)n1-c1cccc(OC)c1`, the Potency entry is “inactive”. For `c1ccc(CN2CC[C@@]3(CCCNC3)C2)cc1`, the Potency entry was “inactive”. The same measure for `COc1cc([C@@H]2c3cc4c(cc3[C@H](OC(C)=O)[C@H]3COC(=O)[C@H]23)OCO4)cc(OC)c1OC`: “inactive”; for `N#Cc1c(Cl)c(Cl)c(Cl)c(C#N)c1Cl`: “inactive”.
